We go through 40 compounds from PubChem BioAssay (EPA / NIEHS).

Records with an inconclusive call do not appear. Activity calls are given as the source filed them. The calls were made as follows: active = hit-call score of the fitted dose curve at least 0.9, where 1 is the maximum; inconclusive = response in the unintended direction; inactive = score below 0.9.

Peroxisome proliferator-activated receptor gamma (Homo sapiens), sequence (P37231 whole entry, looked up): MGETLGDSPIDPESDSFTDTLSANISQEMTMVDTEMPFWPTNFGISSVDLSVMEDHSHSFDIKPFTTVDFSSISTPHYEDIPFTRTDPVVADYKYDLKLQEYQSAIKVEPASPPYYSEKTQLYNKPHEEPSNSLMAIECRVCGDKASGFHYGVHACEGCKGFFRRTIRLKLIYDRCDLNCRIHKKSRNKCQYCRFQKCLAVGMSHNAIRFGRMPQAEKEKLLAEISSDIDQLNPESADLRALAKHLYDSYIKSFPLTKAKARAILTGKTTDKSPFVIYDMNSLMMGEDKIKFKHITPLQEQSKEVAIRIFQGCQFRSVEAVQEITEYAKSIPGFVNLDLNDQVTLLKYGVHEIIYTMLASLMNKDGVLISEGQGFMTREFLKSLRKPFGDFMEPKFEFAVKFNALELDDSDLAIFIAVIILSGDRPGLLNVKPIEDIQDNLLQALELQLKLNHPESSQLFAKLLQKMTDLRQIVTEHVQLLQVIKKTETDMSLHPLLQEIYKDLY

In this test the target is Peroxisome proliferator-activated receptor gamma (Homo sapiens) (UniProt P37231). Description: ATG_PPARg_TRANS: Attagene TRANS-FACTORIAL HepG2 Assay for human Peroxisome Proliferator-activated Receptor-gamma (PPARg) (AID 2283007). The method, then:
ATG_TRANS is a cell-based, multiplexed-readout assay that uses HepG2, a human liver cell line, with measurements taken at 24 hours after chemical dosing in a 24-well plate.ATG_PPARg_TRANS is one of 30 assay component(s) measured or calculated from the ATG_TRANS assay. It is designed to make measurements of mRNA induction, a form of inducible reporter, as detected with fluorescence intensity signals by Reverse transcription polymerase chain reaction (RT-PCR) and Capillary electrophoresis technology.Data from the assay component ATG_PPARg_TRANS was analyzed into 1 assay endpoint. This assay endpoint, ATG_PPARg_TRANS, was analyzed in the positive analysis fitting direction relative to DMSO as the negative control and baseline of activity. Using a type of inducible reporter, measures of mRNA for gain-of-signal activity can be used to understand the reporter gene at the transcription factor-level as they relate to the gene PPARG. Furthermore, this assay endpoint can be referred to as a primary readout, because this assay has produced multiple assay endpoints where this one serves a reporter gene function. To generalize the intended target to other relatable targets, this assay endpoint is annotated to the nuclear receptor intended target family, where the subfamily is non-steroidal.
Human liver HepG2 cells are transiently transfected with multiple reporter transcription units (MRTUs) in 6-well plates using FuGene 6 reagent (Roche; 3 ml FuGene/1 mg DNA). The MRTU constructs are regulated by a cis-regulating element (promoter). […] A major difference between the CIS and TRANS system is that in CIS activities of endogenous TFs are measured, whereas the TRANS assay evaluates changes in activities of exogenous, chimeric NR-Gal4 proteins. […] At the end of 24 hour incubation, total RNA was isolated using TriZol reagent (Invitrogen). The isolated RNA is then reverse-transcribed using oligo(dT) primer and Mo-MLV reverse transcriptase (Invitrogen) with DNAse I (Ambion) treatment for 30 min. The one-tenth of the produced cDNA was amplified by PCR using Taq DNA polymerase (Invitrogen) and two reporter sequence-specific primers. The PCR products were fluorescently labeled by primer extension with 6-arboxyfluorescein (6-FAM) 5'-labeled reporter sequence-specific primer (2 min at 95 C, 20 s at 68 C and 10 min at 72 C) and these products were digested with 5U of HpaI (New England Biolabs) for 2h at 37 C. The fragments were purified using Qiaquick PCR columns (Qiagen), analyzed on an ABI 3130xL genetic analyzer (Applied Biosystems) with peak positions identified by using a set of X-rhodamine (ROX)-labeled MapMarker1000 molecular weight standards (BioVentures). The raw capillary electrophoresis data was processed using Attagraph software (Attagene).
The AC50 is the concentration giving half of the maximal activity seen. For `Cn1cnc([N+](=O)[O-])c1Sc1ncnc2nc[nH]c12`, the AC50 is 39.9 µM (active).

With `CC(C)=CCC/C(C)=C\CO`, the concentration at half-maximal activity (AC50) was 36.5 µM (active). For `CCN(C(=O)c1cc(C)cc(OC[C@H](C)Nc2ccncc2)c1)C(C)C`, the result was inactive. Take `CCc1cc(SCc2sc(-c3ccc(C(F)(F)F)cc3)nc2CN2CCN(c3ccc(OC)cc3)CC2)ccc1OCC(=O)O`: the AC50 is 0.0352 µM (active).

Take `CCCCCCc1ccc(O)cc1O`: the concentration at half-maximal activity (AC50) is 31.2 µM (active). Turning to `Cc1ccc(C)c(O)c1`, the compound was classed as inactive.

In the case of `CCCCCCCCO`, the outcome was inactive. On the same count and under the same terms, under `O=C1OC(=O)C2C3C=CC(C3)C12` (stereo not given) stands “inactive”; under `CC[C@H](C)C(=O)O[C@H]1C[C@@H](C)C=C2C=C[C@H](C)[C@H](CC[C@@H]3C[C@@H](O)CC(=O)O3)[C@H]21`, “inactive”; under `O=P(OC(CCl)CCl)(OC(CCl)CCl)OC(CCl)CCl`, “inactive”. Same read-out and setting: under `CNCc1ccc(NC(=O)c2c[nH]c3c2C(=O)CCC3)cc1` stands “inactive”.

On to `O=C(OC[C@H]1O[C@@H](OC(=O)c2cc(O)c(O)c(OC(=O)c3cc(O)c(O)c(O)c3)c2)[C@H](OC(=O)c2cc(O)c(O)c(OC(=O)c3cc(O)c(O)c(O)c3)c2)[C@@H](OC(=O)c2cc(O)c(O)c(OC(=O)c3cc(O)c(O)c(O)c3)c2)[C@@H]1OC(=O)c1cc(O)c(O)c(OC(=O)c2cc(O)c(O)c(O)c2)c1)c1cc(O)c(O)c(OC(=O)c2cc(O)c(O)c(O)c2)c1`, for which the compound was classed as inactive. Take `CCNc1ccccc1`: the outcome was inactive. `CCOC(=O)CC(CC(=O)OCC)(OC(C)=O)C(=O)OCC`: the AC50 is 52.3 µM (active).

`CC(C)=CCC/C(C)=C/CO`: the AC50 was 63.6 µM (active).

As to `Clc1nc(Cl)c(Cl)c(Cl)c1Cl`, the AC50 is 3.02 µM (active).

`O=C(NS(=O)(=O)/C=C/c1ccccc1)c1ccc(F)cc1Cl`: the AC50 was 22.3 µM (active).

Consider `CC[C@H]1CC[C@H](NCc2cc3c(cc2OC)[C@H]2C[C@H]2C(=O)N3C)[C@H](c2ccccc2)N1`, for which the compound was called inactive. Take `CC(C)CCO`: the compound was classed as inactive.

As for `Cc1c(-c2cccnc2)c2ccccc2n1CCCCC(=O)O`, the AC50 was 22.4 µM (active). As to `COC(=O)c1c(Cl)c(Cl)c(C(=O)OC)c(Cl)c1Cl`, the AC50 is 35.9 µM (active). Take `C1N2CN3CN1CN(C2)C3`: the compound was classed as inactive.

In the case of `COc1ccc(/C=C/S(=O)(=O)NC(=O)c2ccc(C)cc2Cl)cc1`, the half-maximal activity concentration (AC50) was 23.7 µM (active). On the same count and under the same terms, under `CCOc1cccc(-n2cc(C(=O)N3CCN(c4cc(C(=O)O)c5ccccc5c4)CC3)nc2-c2ccc(C)cc2)c1` stands 7.92 µM (active). As for `Fc1ccccc1[C@@H](F)COC1CCC(Nc2ncnc3[nH]ncc23)CC1` (stereo not given in full), the compound was called inactive. Regarding `O=C(O)c1cccc(Oc2ccccc2)c1`, the concentration at half-maximal activity (AC50) was 59.8 µM (active). For the compound `O=C(O)CCN(C1(C(=O)NO)CCCC1)S(=O)(=O)c1ccc(Oc2ccc(F)cc2)cc1`, the call was inactive. Turning to `C=CC(=C)CCC=C(C)C`, the AC50 is 100 µM (active). Regarding `Cn1c(=O)cc(Oc2ccc(F)cc2F)c2cnc(NCC(C)(C)O)nc21`, the AC50 was 6.3 µM (active).

Consider `COc1ccc2sc(C(=O)Nc3nnn[nH]3)c(OC(C)C)c2c1`, for which the AC50 was 22.9 µM (active). With `CC(C)=CCCC(C)CCO` (stereo not given), the AC50 was 42.6 µM (active). Consider `Cc1ccc(S(=O)(=O)O)cc1C`, for which the result was inactive. For `COc1ccc(-n2nc(C(F)F)cc2-c2ccc(S(C)=O)cc2)cc1` (stereo not given), the result was inactive. Turning to `CCCCC(CC)COC(=O)CCCCCCCCC(=O)OCC(CC)CCCC` (stereo not given), the compound was classed as inactive. On to `O=C1CCC(N2C(=O)c3ccccc3C2=O)C(=O)N1` (stereo not given), for which the compound was called inactive.

In the case of `Nc1ccc(Nc2ccccc2)cc1`, the call was inactive. The same measure, in the same setting: under `CCn1nc(Cc2ccccc2)cc1C1CCN(C[C@H]2C[C@H](N(C)[C@@H](C(=O)O)C(C)C)C[C@@H]2c2cccc(F)c2)CC1` stands “inactive”. For `COc1cccc(-c2ccc(/C=C\CN3CCCCCC3)cc2Cl)c1`, the call was inactive. `CN(C)c1ccc(Cc2ccc(N(C)C)cc2)cc1`: the AC50 was 23.1 µM (active). For `CCCCCCCCCCCCCCCO`, the compound was classed as inactive.
